The source made the active and inactive calls. Rule for the calls: active = hit-call score of the fitted dose curve at least 0.9, where 1 is the maximum; inactive = score below 0.9.

Assay [1] is described as follows: ATG_GLI_CIS: Attagene CIS-FACTORIAL HepG2 Assay for human Zinc Finger Protein GLI1 (AID 2282945). To be noted: HepG2, Attagene cis-factorial reporter mRNA, GLI element; actives raise or lower the signal. The method in brief:
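Transiently transfected HepG2 cells report endogenous transcription factor activity via cis-element-driven reporter units. After 24 h compound exposure, reporter mRNA was measured by RT-PCR with capillary electrophoresis; bidirectional fitting against DMSO baseline.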

Assay [2] can be described thus: ATG_ISRE_CIS: Attagene CIS-FACTORIAL HepG2 Assay for human Interferon Regulatory Factor 1 (IRF1) binding to an Interferon-Stimulated Response Element (ISRE) (AID 2282948). To be noted: HepG2 ISRE cis-reporter (Attagene), mRNA transcription readout; actives raise or lower the signal. The method in brief:
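Read-out: fluorescent RT-PCR products resolved by capillary electrophoresis, reporting endogenous transcription factor activity via ISRE-driven reporter mRNA in transfected HepG2 cells dosed for 24 h; gain or loss fitted relative to DMSO.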

A short description of assay [3]: ATG_M_32_CIS: Attagene CIS-FACTORIAL HepG2 Assay for M32 Transcription Factor (Internal Marker) (AID 2282949).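 Note: background control marker of the multiplexed CIS panel rather than a real target.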 To be noted: HepG2 Attagene cis-factorial M32 reporter, mRNA; actives raise or lower the signal. The method in brief: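 HepG2 transfectants (cis-regulated reporter transcription units) dosed 24 h. Reporter mRNA by RT-PCR plus CE, analysed as gain or loss relative to DMSO.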

A short description of assay [4]: ATG_M_06_CIS: Attagene CIS-FACTORIAL HepG2 Assay for M06 Transcription Factor (Internal Marker) (AID 2282950). To be noted: HepG2 Attagene CIS-FACTORIAL M06 internal marker reporter; actives raise or lower the signal. The method in brief:
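Cells (HepG2, transiently carrying cis-driven reporter units) receive chemical for 24 h before RNA isolation. Reporter cDNA is PCR-amplified, FAM-labelled by primer extension, HpaI-digested and sized on a capillary analyser.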

Assay [5] addresses Hypoxia-inducible factor 1-alpha (Homo sapiens) (UniProt Q16665). The experiment in a line: ATG_HIF1a_CIS: Attagene CIS-FACTORIAL HepG2 Assay for human Hypoxia Inducible Factor 1 (HIF1A) (AID 2282951). To be noted: HepG2 Attagene cis-factorial HIF1a reporter transcription; actives raise or lower the signal. The method in brief: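 HepG2, transient cis-reporter library, 24 h dosing. RNA → RT (oligo dT) → PCR → 6-FAM primer extension → HpaI → CE. Bidirectional curve fit vs DMSO.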

Assay [6] deals with Hepatocyte nuclear factor 6 (Homo sapiens) (UniProt Q9UBC0). The experiment in a line: ATG_HNF6_CIS: Attagene CIS-FACTORIAL HepG2 Assay for human Hepatocyte Nuclear Factor 6 (HNF6) (AID 2282952). To be noted: HepG2 Attagene cis-factorial HNF6 reporter transcription; actives raise or lower the signal. The method in brief:
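First, HepG2 cells were transfected with the multiplexed cis reporter library and dosed with chemical for 24 h. Next, RNA was reverse-transcribed, PCR-amplified and fluorescently labelled. Finally, HpaI-digested fragments were read by capillary electrophoresis.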

For assay [7], the target named is Heat shock factor protein 1 (Homo sapiens) (UniProt Q00613). As to the kind of experiment: ATG_HSE_CIS: Attagene CIS-FACTORIAL HepG2 Assay for human Heat Shock Transcription Factor 1 (HSE) (AID 2282953). As to conditions: HepG2 HSE cis-reporter, Attagene RNA transcription; actives raise or lower the signal. In a few lines: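 Liver-derived HepG2 cells carry transiently introduced multiple reporter units governed by cis promoters. Reporter RNA measured 24 h post-dose through reverse transcription, PCR amplification, fluorescent labelling and capillary electrophoresis, normalised to DMSO.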

The nature of assay [8]: ATG_PBREM_CIS: Attagene CIS-FACTORIAL HepG2 Assay for human Phenobarbital-responsive Enhancer Module (PBREM) (AID 2282955). To be noted: HepG2 PBREM cis-reporter, Attagene multiplexed transcription; actives raise or lower the signal. In a few lines: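 HepG2, transient MRTU transfection, 24 h dosing; RNA → oligo(dT) RT → PCR → 6-FAM extension → HpaI → CE. Bidirectional fit vs DMSO.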

Assay [9] concerns the target Paired box protein Pax-6 (Homo sapiens) (UniProt P26367). The experiment in a line: ATG_Pax6_CIS: Attagene CIS-FACTORIAL HepG2 Assay for human Paired Box 6 (PAX6) (AID 2282956). To be noted: HepG2 CIS-FACTORIAL PAX6 reporter transcription, RNA readout; actives raise or lower the signal. The method in brief: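 Readout: reporter transcript fluorescence after RT-PCR and capillary electrophoresis. Cells: HepG2, transiently transfected with cis-regulated MRTUs. Exposure 24 h. Gain or loss of signal fitted bidirectionally relative to DMSO.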

The nature of assay [10]: ATG_PPRE_CIS: Attagene CIS-FACTORIAL HepG2 Assay for human Peroxisome Proliferator-activated Response Element (PPRE) (AID 2282958). As to conditions: HepG2 PPRE cis-element reporter, Attagene transcription factor profiling; actives raise or lower the signal. In a few lines: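 Transcript-level reporter induction in transfected HepG2 cells after 24 h chemical exposure, quantified by fluorescence from RT-PCR products separated by capillary electrophoresis.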

A short description of assay [11]: ATG_RORE_CIS: Attagene CIS-FACTORIAL HepG2 Assay for human RAR-related Orphan Receptor Element (RORE) (AID 2282959). To be noted: HepG2 Attagene cis-factorial RORE reporter, mRNA; actives raise or lower the signal. In a few lines: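 Multiplexed reporter assay measuring mRNA induction from a cis promoter element in transiently transfected HepG2 cells after 24 h treatment. Detection via RT-PCR and capillary electrophoresis fluorescence; DMSO serves as baseline.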

For assay [12], the target named is Transcription factor Sp1 (Homo sapiens) (UniProt P08047). As to the kind of experiment: ATG_Sp1_CIS: Attagene CIS-FACTORIAL HepG2 Assay for human Specificity Protein 1 (Sp1) (AID 2282961). As to conditions: HepG2 Sp1 cis-reporter transcription, actives raise or lower the signal. In a few lines: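 Measures mRNA induction of an Sp1-linked reporter in HepG2 cells 24 h post-dosing. Multiplexed reporters read by RT-PCR and capillary electrophoresis; DMSO serves as negative control and baseline.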

The nature of assay [13]: ATG_SREBP_CIS: Attagene CIS-FACTORIAL HepG2 Assay for human Sterol Regulatory Element Binding (SREBP) (AID 2282962). As to conditions: HepG2 Attagene cis-factorial SREBP reporter, mRNA; actives raise or lower the signal. The method in brief:
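Readout: fluorescent reporter-transcript peaks resolved by capillary electrophoresis after RT-PCR. Cells were human HepG2 carrying transfected cis-promoter reporter constructs, dosed for 24 h. Gain or loss of signal was fitted against DMSO controls.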

For assay [14], the target named is Signal transducer and activator of transcription 3 (Homo sapiens) (UniProt P40763). The experiment in a line: ATG_STAT3_CIS: Attagene CIS-FACTORIAL HepG2 Assay for human Signal Transducer and Activator of Transcription 3 (STAT3) (AID 2282963). As to conditions: HepG2, Attagene cis-factorial STAT3 reporter transcription; actives raise or lower the signal. The method in brief: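 Fluorescence intensity of 6-FAM-labelled reporter fragments, separated by capillary electrophoresis after RT-PCR, gave the signal. Cells were HepG2 transfected with cis-element reporter units and treated 24 h; fitting was bidirectional relative to DMSO.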

Assay [15] can be described thus: ATG_MRE_CIS: Attagene CIS-FACTORIAL HepG2 Assay for human Metal Responsive Element (MRE) (AID 2282954). As to conditions: HepG2 MRE cis-reporter transcription, Attagene multiplex; actives raise or lower the signal. The method in brief: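 Measured here is mRNA induction from an MRE cis-element reporter in HepG2 after 24 h, quantified by fluorescence of labelled RT-PCR products on capillary electrophoresis; gain- and loss-of-signal fits use DMSO as baseline.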

Assay [16] in a line: ATG_Sox_CIS: Attagene CIS-FACTORIAL HepG2 Assay for human SRY-box transcription factor (SOX) (AID 2282960). As to conditions: HepG2 Attagene cis-factorial SOX reporter, mRNA; actives raise or lower the signal. The method in brief: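 Cells were transfected with reporter constructs under cis-regulatory promoters, then exposed to chemicals for 24 h. Reporter transcripts were quantified by fluorescence after RT-PCR and capillary electrophoresis; activity was fitted in both directions against DMSO.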

A short description of assay [17]: ATG_TA_CIS: Attagene CIS-FACTORIAL HepG2 Assay for human TA Basal Promoter (AID 2282964). To be noted: HepG2 Attagene CIS-factorial TA basal promoter reporter; actives raise or lower the signal. In a few lines:
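Background internal-marker endpoint from a 52-component HepG2 cis-reporter panel. Cells treated 24 h; reporter transcripts quantified via RT-PCR and CE fluorescence against DMSO baseline.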

The nature of assay [18]: ATG_PXRE_CIS: Attagene CIS-FACTORIAL HepG2 Assay for human Pregnane X Receptor Element (PXRE) (AID 2282957). To be noted: HepG2 Attagene CIS-FACTORIAL PXRE reporter, mRNA; actives raise or lower the signal. In a few lines: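 After a 24 h chemical incubation, total RNA from transfected HepG2 cells was reverse-transcribed and reporter cDNA amplified, FAM-labeled, HpaI-digested and sized by capillary electrophoresis. DMSO served as baseline for bidirectional curve fitting.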

Hepatocyte nuclear factor 6 (Homo sapiens), sequence (Q9UBC0 whole entry, looked up, the tested form may be a part): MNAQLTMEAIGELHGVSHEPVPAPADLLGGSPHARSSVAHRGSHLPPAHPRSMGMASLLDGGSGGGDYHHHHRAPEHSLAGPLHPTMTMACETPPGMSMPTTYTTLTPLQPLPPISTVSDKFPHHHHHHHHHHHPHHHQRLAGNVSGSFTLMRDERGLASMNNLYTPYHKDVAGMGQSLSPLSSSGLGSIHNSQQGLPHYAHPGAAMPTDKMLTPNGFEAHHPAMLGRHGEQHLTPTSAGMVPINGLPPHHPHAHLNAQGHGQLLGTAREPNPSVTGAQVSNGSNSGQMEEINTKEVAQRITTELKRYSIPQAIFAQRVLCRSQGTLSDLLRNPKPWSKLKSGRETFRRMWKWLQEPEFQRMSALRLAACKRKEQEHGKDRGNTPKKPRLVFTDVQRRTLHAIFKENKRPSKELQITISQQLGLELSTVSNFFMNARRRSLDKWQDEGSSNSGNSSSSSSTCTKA
Signal transducer and activator of transcription 3 (Homo sapiens), sequence (P40763 whole entry, looked up, the tested form may be a part): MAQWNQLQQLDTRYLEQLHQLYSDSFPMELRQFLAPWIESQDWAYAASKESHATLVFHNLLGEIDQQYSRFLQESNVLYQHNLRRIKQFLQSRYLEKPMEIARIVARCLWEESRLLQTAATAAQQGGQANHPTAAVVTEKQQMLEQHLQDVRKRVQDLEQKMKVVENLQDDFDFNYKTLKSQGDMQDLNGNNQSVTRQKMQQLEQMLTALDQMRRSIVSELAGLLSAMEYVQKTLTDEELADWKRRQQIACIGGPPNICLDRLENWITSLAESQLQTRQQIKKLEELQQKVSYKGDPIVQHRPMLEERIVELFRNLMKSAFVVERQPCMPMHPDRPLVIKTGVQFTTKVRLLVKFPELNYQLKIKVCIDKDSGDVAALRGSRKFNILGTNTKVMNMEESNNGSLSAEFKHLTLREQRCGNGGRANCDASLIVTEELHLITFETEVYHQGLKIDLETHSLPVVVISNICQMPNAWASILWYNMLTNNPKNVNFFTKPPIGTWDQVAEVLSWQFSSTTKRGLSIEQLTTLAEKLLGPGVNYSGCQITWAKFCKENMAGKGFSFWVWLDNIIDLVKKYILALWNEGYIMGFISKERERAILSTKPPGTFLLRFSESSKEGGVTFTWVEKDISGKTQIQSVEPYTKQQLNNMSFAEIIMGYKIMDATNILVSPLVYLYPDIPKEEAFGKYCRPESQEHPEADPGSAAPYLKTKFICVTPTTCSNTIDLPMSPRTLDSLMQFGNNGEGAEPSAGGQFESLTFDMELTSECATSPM
Heat shock factor protein 1 (Homo sapiens), sequence (Q00613 whole entry, looked up): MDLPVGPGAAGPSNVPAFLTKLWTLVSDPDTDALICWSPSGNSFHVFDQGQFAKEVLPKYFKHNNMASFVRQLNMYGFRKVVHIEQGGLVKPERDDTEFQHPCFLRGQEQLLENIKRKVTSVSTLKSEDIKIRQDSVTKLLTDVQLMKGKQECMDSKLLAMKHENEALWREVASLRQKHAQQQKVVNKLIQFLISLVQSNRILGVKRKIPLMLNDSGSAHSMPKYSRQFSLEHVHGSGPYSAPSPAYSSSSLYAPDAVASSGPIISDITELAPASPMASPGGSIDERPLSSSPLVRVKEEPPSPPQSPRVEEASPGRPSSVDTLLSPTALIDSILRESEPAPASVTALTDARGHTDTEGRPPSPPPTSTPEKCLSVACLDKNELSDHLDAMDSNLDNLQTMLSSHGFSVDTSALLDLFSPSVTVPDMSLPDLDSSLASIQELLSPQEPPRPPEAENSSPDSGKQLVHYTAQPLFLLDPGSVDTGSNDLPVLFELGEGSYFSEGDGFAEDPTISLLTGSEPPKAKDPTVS
Transcription factor Sp1 (Homo sapiens), sequence (P08047 whole entry, looked up): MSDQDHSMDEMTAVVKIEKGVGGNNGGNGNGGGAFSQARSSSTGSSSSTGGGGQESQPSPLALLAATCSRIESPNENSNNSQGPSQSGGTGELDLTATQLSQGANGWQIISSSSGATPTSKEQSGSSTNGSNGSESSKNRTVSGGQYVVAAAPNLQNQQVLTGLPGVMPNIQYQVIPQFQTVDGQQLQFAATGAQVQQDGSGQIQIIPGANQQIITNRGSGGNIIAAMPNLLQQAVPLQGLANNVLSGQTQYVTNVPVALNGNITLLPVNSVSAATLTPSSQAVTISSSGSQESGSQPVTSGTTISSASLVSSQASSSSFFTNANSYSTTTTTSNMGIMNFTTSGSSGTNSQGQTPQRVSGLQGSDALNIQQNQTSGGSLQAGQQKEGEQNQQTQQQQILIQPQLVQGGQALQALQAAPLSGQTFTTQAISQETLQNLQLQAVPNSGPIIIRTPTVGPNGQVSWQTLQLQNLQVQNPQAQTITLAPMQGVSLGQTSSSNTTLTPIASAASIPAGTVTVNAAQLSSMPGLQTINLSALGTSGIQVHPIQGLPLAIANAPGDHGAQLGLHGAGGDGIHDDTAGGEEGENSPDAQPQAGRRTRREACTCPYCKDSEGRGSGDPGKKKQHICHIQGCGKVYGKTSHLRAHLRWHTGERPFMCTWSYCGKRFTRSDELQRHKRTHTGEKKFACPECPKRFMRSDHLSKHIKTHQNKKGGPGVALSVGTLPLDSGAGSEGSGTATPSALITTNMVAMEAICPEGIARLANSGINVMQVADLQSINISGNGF
Hypoxia-inducible factor 1-alpha (Homo sapiens), sequence (Q16665 whole entry, looked up): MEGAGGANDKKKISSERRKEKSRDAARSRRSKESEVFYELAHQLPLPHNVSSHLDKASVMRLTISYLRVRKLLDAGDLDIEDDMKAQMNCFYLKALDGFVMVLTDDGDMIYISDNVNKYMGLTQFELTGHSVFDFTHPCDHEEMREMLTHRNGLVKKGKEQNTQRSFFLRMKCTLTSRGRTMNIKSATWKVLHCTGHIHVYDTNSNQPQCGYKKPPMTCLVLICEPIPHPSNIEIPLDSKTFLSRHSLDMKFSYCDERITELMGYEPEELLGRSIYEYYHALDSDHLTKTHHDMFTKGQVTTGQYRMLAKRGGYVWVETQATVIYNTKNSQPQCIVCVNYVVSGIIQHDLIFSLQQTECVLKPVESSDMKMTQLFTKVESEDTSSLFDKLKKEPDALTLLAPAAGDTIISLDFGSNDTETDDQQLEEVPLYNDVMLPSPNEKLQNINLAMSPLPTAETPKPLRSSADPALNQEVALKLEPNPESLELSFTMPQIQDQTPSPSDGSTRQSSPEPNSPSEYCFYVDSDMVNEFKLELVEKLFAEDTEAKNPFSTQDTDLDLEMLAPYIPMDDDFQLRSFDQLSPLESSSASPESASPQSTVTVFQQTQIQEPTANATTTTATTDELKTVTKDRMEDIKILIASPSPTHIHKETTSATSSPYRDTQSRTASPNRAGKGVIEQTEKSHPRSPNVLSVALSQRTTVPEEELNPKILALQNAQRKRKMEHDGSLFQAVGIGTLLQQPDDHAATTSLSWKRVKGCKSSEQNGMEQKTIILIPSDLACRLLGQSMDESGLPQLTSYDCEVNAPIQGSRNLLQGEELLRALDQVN
Paired box protein Pax-6 (Homo sapiens), sequence (P26367 whole entry, looked up): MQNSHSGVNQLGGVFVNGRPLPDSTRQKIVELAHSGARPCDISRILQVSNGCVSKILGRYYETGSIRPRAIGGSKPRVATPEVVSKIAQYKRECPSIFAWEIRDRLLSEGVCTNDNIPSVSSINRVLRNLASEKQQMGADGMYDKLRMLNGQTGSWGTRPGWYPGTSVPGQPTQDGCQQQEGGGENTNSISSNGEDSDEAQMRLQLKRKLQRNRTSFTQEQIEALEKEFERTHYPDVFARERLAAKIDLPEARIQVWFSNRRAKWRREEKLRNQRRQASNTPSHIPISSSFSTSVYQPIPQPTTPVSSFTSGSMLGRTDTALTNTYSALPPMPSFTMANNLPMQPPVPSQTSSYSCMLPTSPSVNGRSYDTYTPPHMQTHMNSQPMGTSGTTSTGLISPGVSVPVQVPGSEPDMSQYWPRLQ

For `O=S(=O)(O)c1ccc(N=Nc2c(O)ccc3ccccc23)cc1`, the compound was classed as inactive in [1], in assay [2], in [3], in assay [4], in [6] and in [7]. Also, the outcome in [8], in [9], in [10], in assay [11], in [12] and in [13] was inactive. Further, the outcome in [14] was inactive. Further, the half-maximal activity concentration (AC50) (usually the concentration giving half of the maximal activity seen) in assay [5] is 3 µM (active).

Turning to `CCCCCCCCCC[N+](C)(CCCCCCCCCC)CCC[Si](OC)(OC)OC`, the compound was classed as inactive in assay [1], in [4], in assay [5], in [7], in assay [15] and in assay [9]. The call in [16] and in assay [17] was inactive. The AC50 in [2] is 17.4 µM (active); in assay [3], 20.2 µM (active); in assay [6], 11 µM (active); in [8], 19.3 µM (active); in assay [10], 19.9 µM (active); in assay [11], 18.2 µM (active). For the same compound, the AC50 in [12] is 21.1 µM (active); in [13], 17 µM (active); in assay [14] it was 18.1 µM (active).

As to `O=C(Oc1ccccc1)c1ccccc1C(=O)Oc1ccccc1`, the compound was called inactive in [1], in [2], in assay [3], in [4], in [5] and in assay [6]. The compound was called inactive in assay [7], in [8], in assay [9], in assay [11], in assay [16] and in [12]. Further, the compound was classed as inactive in [13], in [14] and in assay [17]. Further, the concentration at half-maximal activity (AC50) in assay [18] is 24.6 µM (active).

Take `Cc1cc(=O)[nH]c(=O)[nH]1`: the compound was called inactive in assay [1], in assay [2], in [3], in assay [5], in assay [6] and in assay [7]. Moreover, the call in assay [15], in [9], in [10], in assay [11], in assay [16] and in [12] was inactive. Besides, the call in [14] and in assay [17] was inactive. Moreover, the half-maximal activity concentration (AC50) in assay [18] is 24.8 µM (active).

Regarding `CC(C)C(=O)OCCOc1ccccc1`, the compound was classed as inactive in [1], in assay [2], in assay [3], in [4], in [6] and in assay [7]. In addition, the outcome in assay [15], in assay [8], in assay [10], in [11], in assay [16] and in assay [12] was inactive. The compound was classed as inactive in assay [13], in assay [14] and in assay [17]. In assay [18], the AC50 is 4.56 µM (active).
